The values below come from PubChem BioAssay.

Active and inactive are the calls of the source.

Assay [1] concerns Human papillomavirus type 1a protein E7 (residues 44-93). In words: HPV1a E7 fragment binders on microarrays, primary screen, biochemical, small-molecule microarray, residues 44-93, 635 nm fluorescence (AID 1108).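 Note: E7 fragment applied at 1 µg/mL in TBST for 1 h at 4 C; score combines spot fluorescence with its signal to noise ratio.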 Conditions: small-molecule microarray binding, fluorescence 635 nm; higher = more signal.
A short description of assay [2]: modulators of HCV replicon luciferase signal, primary screen, HCV replication inhibitor project, Huh7 cells, luciferase reporter (AID 1109).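 Note: huh7 hepatoma cells harbouring a luciferase neomycin HCV replicon reporter; luciferase luminescence as measure of HCV replicon replication; test concentration not given here.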 To be noted: 48 h, higher = more signal. On the technique in general: In antiviral work, replicon cells carry a viral genome segment that copies itself.
Assay [3] addresses Left-right determination factor 2 (Homo sapiens) (UniProt O00292). In words: LEFTY2 binders on small-molecule microarrays, primary screen, biochemical, small-molecule microarray, 635 nm fluorescence scan (AID 1110). To be noted: LEFTY2 binding, higher = more signal.
The target of assay [4] is Calmodulin-1 (Homo sapiens) (UniProt P0DP23). Briefly: CALM1 binders on microarrays, EGTA buffer, profiling panel, biochemical, small-molecule microarray, Cy5-labelled CALM1 (AID 1111).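 Note: labelled calmodulin applied in Tris saline Tween buffer holding calcium plus EGTA and DTT.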 Conditions: Cy5-CALM1 binding fluorescence, higher = more signal.
The target is the same in assay [5]. Briefly: calcium-bound CALM1 binders on microarrays, profiling panel, artefact control for SMM control-protein annotation, biochemical, small-molecule microarray, Cy5-labelled CALM1, plus calcium (AID 1112).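 Note: score merges spot fluorescence with signal to noise from triplicate slides.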 To be noted: Cy5-CALM1 binding fluorescence, higher = more signal.
Assay [6] is described as follows: small-molecule microarray binders of probe aWnt5a, primary screen, biochemical, biotinylated probe, 635/667 nm fluorescence (AID 1113).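 Note: score merges 667 nm fluorescence intensity with signal-to-noise per printed feature.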 To be noted: higher = more signal.
Assay [7] is described as follows: small-molecule microarray binders of probe aShh, primary screen, biochemical, biotinylated probe, 635/667 nm fluorescence (AID 1114).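 Note: probe is biotin-labelled aShh protein from a stem cell growth factor screen; measures binding of labelled protein to compounds printed on the slide; score merges feature fluorescence at 667 nm with signal-to-noise.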 Conditions: higher = more signal.
Assay [8] can be described thus: small-molecule microarray binders of probe aNog, primary screen, biochemical, biotinylated probe, 635/667 nm fluorescence (AID 1115).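 Note: probe is biotinylated aNog protein used at 0.15 µg/mL for 1 h at 4 C; z-score combines 667 nm fluorescence of each spot with its signal to noise.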 To be noted: higher = more signal.
Assay [9] addresses Torsin-1A-interacting protein 1 (Homo sapiens) (UniProt Q5JTV8). Briefly: LAP1 binders from COS7 cell lysate, primary screen, small-molecule microarray, 635/667 nm fluorescence (AID 1116). Conditions: COS7-hLAP1 lysate binding, 635 nm fluorescence, higher = more signal.
Assay [10] deals with Alpha-bungarotoxin (Bungarus multicinctus) (UniProt P60615). In words: alpha-bungarotoxin binders on microarray, profiling panel, artefact control for SMM control protein annotation, biochemical, small-molecule microarray, Alexa647 label, 635/667 nm fluorescence (AID 1117). Conditions: alpha-BTX-A647 binding fluorescence, higher = more signal.
Sequence of Alpha-bungarotoxin (Bungarus multicinctus) (P60615 whole entry, looked up): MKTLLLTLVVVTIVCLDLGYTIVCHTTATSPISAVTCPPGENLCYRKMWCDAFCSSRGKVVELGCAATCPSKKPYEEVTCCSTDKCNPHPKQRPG
Assay [11] has as its target Albumin (Bos taurus) (UniProt P02769). In words: bovine serum albumin binders on microarray, profiling panel, artefact control for SMM control protein annotation, biochemical, small-molecule microarray, Alexa647 label, 635/667 nm fluorescence (AID 1118).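 Note: score merges 667 nm emission intensity and signal-to-noise per printed compound spot.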 To be noted: BSA-A647 binding, fluorescence 635 nm, higher = more signal.
A short description of assay [12]: small-molecule microarray binders of probe aXIP, primary screen, biochemical, NeuroSMM set, 635/667 nm fluorescence (AID 1119).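 Note: probe is the protein aXip251-270 applied at 1 µg/mL to compound-printed slides; binding of probe to printed compounds measured as 667 nm fluorescence plus signal to noise.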 Conditions: higher = more signal, called active from +8 up or from −8 down.
A short description of assay [13]: small-molecule binders of probe aNOTCH3, primary screen, biochemical, small-molecule microarray, 635/667 nm fluorescence (AID 1120).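 Note: probe is a biotin-tagged antibody raised against NOTCH3 rather than NOTCH3 protein; score merges spot fluorescence near 667 nm with spot signal to noise.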 To be noted: higher = more signal.
Assay [14] in a line: small-molecule binders of probe aNOTCH2, primary screen, biochemical, small-molecule microarray, 635/667 nm fluorescence (AID 1121).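 Note: score merges feature fluorescence read at 667 nm with its signal to noise.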 To be noted: higher = more signal.
Assay [15] addresses Carbonic anhydrase 2 (Homo sapiens) (UniProt P00918). In words: CAII small-molecule binders, profiling panel, biochemical, small-molecule microarray, Alexa647-labelled CAII (AID 1122). To be noted: CAII-A647 binding fluorescence, higher = more signal.
A short description of assay [16]: COS7 lysate on small-molecule microarray, probe aHis, 635 nm (AID 1123).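 Note: z-score combines 667nm fluorescence intensity with signal-to-noise per printed compound spot.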 To be noted: COS7 cell lysate, fluorescence, higher = more signal.
Assay [17] in a line: compound binding in COS7 lysate, probe aLAP1, primary screen, cell lysate, small-molecule microarray (AID 1124).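 Note: lysate comes from COS7 cells expressing LAP1 and is applied at 0.3 µg/mL; score merges spot fluorescence near 667 nm with signal-to-noise over triplicate slides.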 To be noted: probe aLAP1, fluorescence, higher = more signal.
In assay [18] the test system is Sam68 (KHDRBS1). Briefly: Sam68 small-molecule binders, primary screen, biochemical, small-molecule microarray, 635 nm fluorescence (AID 1125).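 Note: score merges 667 nm channel intensity with signal to noise over triplicate slides.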 Conditions: small-molecule microarray binding, higher = more signal.
Assay [19] has as its system Chordin-like protein 2 (CHRDL2). In words: CHRDL2 small-molecule binders, primary screen, biochemical, small-molecule microarray, 635 nm fluorescence (AID 1126).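 Note: printed compound slides probed with Chrdl2 protein at 4 µg/mL for 1 h at 4 C; score merges 667 nm emission intensity with signal to noise over three replicate slides.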 Conditions: small-molecule microarray binding, fluorescence 635 nm; higher = more signal.
Assay [20] concerns the target Concanavalin-A (Canavalia ensiformis) (UniProt P02866). Briefly: ConA small-molecule binders, primary screen, artefact control for SMM control protein annotation, biochemical, small-molecule microarray, Alexa647 label, 635 nm (AID 1127).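 Note: z combines 667 nm emission intensity with signal-to-noise across three replicate slides.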 To be noted: ConA-A647 binding fluorescence, higher = more signal.

Sequence of Left-right determination factor 2 (Homo sapiens) (O00292 whole entry, looked up): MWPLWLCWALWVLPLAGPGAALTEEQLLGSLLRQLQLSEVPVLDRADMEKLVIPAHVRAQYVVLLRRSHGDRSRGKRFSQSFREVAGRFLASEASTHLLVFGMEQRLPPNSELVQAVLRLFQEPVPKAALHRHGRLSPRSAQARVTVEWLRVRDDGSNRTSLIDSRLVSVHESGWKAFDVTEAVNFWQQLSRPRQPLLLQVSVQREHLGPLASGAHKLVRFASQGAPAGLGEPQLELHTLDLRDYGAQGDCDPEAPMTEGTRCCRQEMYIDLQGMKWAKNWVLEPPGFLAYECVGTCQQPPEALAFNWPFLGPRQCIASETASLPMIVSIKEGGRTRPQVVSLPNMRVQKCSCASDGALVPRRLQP
Sequence of Albumin (Bos taurus) (P02769 whole entry, looked up): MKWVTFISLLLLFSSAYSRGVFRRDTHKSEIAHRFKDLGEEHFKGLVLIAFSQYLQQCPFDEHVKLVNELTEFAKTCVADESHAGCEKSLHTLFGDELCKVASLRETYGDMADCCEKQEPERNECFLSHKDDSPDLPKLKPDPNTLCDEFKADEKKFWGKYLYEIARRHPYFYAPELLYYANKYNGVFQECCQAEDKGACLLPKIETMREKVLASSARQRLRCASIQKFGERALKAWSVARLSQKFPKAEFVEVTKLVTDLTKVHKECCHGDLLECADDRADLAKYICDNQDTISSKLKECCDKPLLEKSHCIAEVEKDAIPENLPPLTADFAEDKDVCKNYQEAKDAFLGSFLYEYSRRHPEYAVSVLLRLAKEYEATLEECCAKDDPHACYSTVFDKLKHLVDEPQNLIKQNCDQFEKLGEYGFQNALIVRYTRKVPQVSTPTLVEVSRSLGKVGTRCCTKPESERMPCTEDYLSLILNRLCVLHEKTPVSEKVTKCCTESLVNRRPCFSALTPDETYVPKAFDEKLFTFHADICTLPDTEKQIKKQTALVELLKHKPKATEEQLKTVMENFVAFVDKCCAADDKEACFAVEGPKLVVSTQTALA
Sequence of Concanavalin-A (Canavalia ensiformis) (P02866 whole entry, looked up): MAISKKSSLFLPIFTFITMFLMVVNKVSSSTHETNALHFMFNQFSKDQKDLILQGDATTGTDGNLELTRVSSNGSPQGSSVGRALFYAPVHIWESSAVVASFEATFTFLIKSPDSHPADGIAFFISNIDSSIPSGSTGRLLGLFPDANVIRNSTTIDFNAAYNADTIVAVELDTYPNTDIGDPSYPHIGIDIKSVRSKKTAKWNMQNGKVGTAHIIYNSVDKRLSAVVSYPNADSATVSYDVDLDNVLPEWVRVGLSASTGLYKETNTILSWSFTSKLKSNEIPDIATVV
Sequence of Torsin-1A-interacting protein 1 (Homo sapiens) (Q5JTV8 whole entry, looked up): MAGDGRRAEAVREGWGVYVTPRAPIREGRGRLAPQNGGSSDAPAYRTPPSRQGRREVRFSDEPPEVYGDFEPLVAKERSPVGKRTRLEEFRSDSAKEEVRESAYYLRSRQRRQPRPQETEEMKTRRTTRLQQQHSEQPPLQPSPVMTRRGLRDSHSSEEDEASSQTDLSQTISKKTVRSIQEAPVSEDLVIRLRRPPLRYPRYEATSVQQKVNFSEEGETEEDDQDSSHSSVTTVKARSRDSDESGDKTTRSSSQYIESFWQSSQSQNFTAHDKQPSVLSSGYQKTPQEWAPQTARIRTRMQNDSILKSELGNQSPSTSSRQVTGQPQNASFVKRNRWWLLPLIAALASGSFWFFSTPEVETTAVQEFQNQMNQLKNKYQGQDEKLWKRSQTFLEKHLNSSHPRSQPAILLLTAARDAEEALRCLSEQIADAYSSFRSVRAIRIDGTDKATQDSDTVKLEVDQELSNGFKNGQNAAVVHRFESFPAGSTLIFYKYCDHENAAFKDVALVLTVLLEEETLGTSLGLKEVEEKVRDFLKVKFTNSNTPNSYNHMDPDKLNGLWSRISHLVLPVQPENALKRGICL

With `COCCOC(=O)N1C(=O)[C@@]2(c3cc(C#CCC(C(=O)OC)C(=O)OC)ccc31)[C@H](c1ccc(OCCO)cc1)N1[C@H](c3ccccc3)[C@H](c3ccccc3)OC(=O)[C@H]1[C@@H]2C(N)=O`, the composite z-score in assay [1] is 1.35; in assay [3], 0.535; in assay [4] it was 1.61; in [5], 0.193; in assay [6], -0.0718; in assay [7], 0.0639. Besides, the composite z-score in [8] was 0.129; in [9] it was -0.189; in assay [10], 0.992; in [11], 0.84; in [13], -0.0077; in [14], 0.0264. Besides, the composite z-score in assay [15] stood at 0.57; in [16] it was 2.82; in [17], 1.02; in assay [18], 1.29; in assay [19], 0.474; in assay [20] it was 1.15. This compound also yielded a z-score in [2] of -1.12. The composite Z-score in [12] is 0.674 (inactive).
As for `COC(=O)C(CC#Cc1ccc2c(c1)[C@]1(C(=O)N2)[C@H](C(=O)N2CCc3cc(OC)c(OC)cc3C2)[C@H]2C(=O)O[C@H](c3ccccc3)[C@H](c3ccccc3)N2[C@@H]1c1ccc(O)cc1)C(=O)OC`, the composite z-score in assay [1] is 1.27; in assay [3], 1.35; in assay [4], 1.35; in [5] it was 0.537; in [6] it was -0.0303; in [7], 0.529. Also, the composite z-score in assay [8] was -0.491; in [9], 0.908; in assay [10] it was 1.12; in assay [11], -1.1; in assay [13] it was 0.233; in [14], 0.0273. Further, the composite z-score was 0.326 in assay [15]; 1.64 in [16]; -0.137 in assay [17]; 1.29 in assay [18]; 1.25 in assay [19]; 1.16 in [20]. In assay [2], this compound showed a z-score of -1.06. In addition, the composite Z-score in assay [12] is -0.0536 (inactive).
With `COCCCNC(=O)[C@]1(Cc2ccccc2CN=[N+]=[N-])N=C(c2ccc(OCCCO)cc2)O[C@@H]1c1ccccc1CN=[N+]=[N-]`, the composite z-score in assay [1] is -0.113; in assay [3] it was 0.0705; in [4], 1.85; in [5], 0.945; in [6], 0.19; in assay [7], 0.417. The composite z-score turned out to be 1.92 in assay [8]; 2.09 in assay [9]; 1.3 in [10]; 0.864 in assay [11]; 0.364 in assay [13]; 0.309 in assay [14]. The composite z-score in [15] was 0.613; in assay [16], 2.28; in [17], 1.09; in assay [18] it was 1.29; in assay [19], -0.0479; in assay [20], 1. Further, in [2], the z-score is -2.54. Moreover, the composite Z-score in assay [12] is 0.701 (inactive).
Consider `C[C@H]1ON(c2ccccc2)[C@@H](c2ccccc2)[C@@H]1C(=O)N1C(=O)OC[C@@H]1c1ccccc1`, for which the composite z-score in [1] was 0.184; in assay [3], 0.521; in assay [4], -0.238; in assay [5], -0.162; in assay [6], -0.134; in assay [7], -0.251. Moreover, the composite z-score in [8] was -0.0855; in [9], 0.357; in assay [10] it was -0.1; in assay [11], 0.0537; in assay [13], -0.0493; in assay [14], -0.118. Further, the composite z-score in [15] is 0.259; in assay [16] it was 0.46; in [17], -0.0222; in [18] it was 0.44; in [19], 0.424; in [20], 0.0565. In addition, the z-score in [2] was -0.432. For the same compound, the composite Z-score in assay [12] was 1.2 (inactive).
For `COC(=O)[C@]1(Cc2ccccc2CN=[N+]=[N-])N=C(c2ccc(OCCCO)cc2)O[C@@H]1c1ccccc1`, the composite z-score in assay [1] was -1.61; in [3] it was -1.63; in [4], -0.103; in assay [5] it was 0.128; in assay [6], -0.228; in assay [7], -0.0793. Besides, the composite z-score in [8] was -0.361; in assay [9] it was -1.18; in [10], 1.13; in assay [11] it was -0.312; in assay [13] it was -0.122; in assay [14] it was -0.0194. The composite z-score in assay [15] was 0.563; in assay [16] it was 0.243; in assay [17] it was -0.779; in [18], -0.776; in assay [19] it was -0.928; in assay [20], 0.694. In assay [2], this compound returned a z-score of -3.19. Also, the composite Z-score in [12] was 0.667 (inactive).
For the compound `COCCOC(=O)N1C(=O)[C@@]2(c3cc(C#CCCO)ccc31)[C@H](C(=O)NC[C@H](O)c1ccccc1)[C@H]1C(=O)O[C@H](c3ccccc3)[C@H](c3ccccc3)N1[C@@H]2c1ccccc1OCCO`, the composite z-score in assay [1] is 1.43; in [3] it was 0.966; in assay [4], 0.362; in assay [5] it was -0.354; in [6] it was 0.287; in assay [7] it was 0.323. Besides, the composite z-score in assay [8] was 1.36; in [9], 1.12; in assay [10], 0.784; in [11], -0.919; in assay [13], 0.252; in assay [14] it was 0.177. The composite z-score in [15] came to 0.0771; in [16] it was 1.33; in assay [17], 1.32; in assay [18] it was 1.3; in assay [19] it was 0.969; in [20] it was 1.09. Also, the z-score in assay [2] was -1.31. For the same compound, the composite Z-score in [12] was 0.427 (inactive).
